Experimental data taken from PubChem BioAssay (Tox21).
Inconclusive results are not listed. Where a call stands in place of a potency, no number is given. Active and inactive are the calls of the source. Unless noted, the call rests on the fitted dose curve; in most records, active means well fitted curve in the direction sought with a large enough effect in the repeat runs; inconclusive means weak or mixed curves; inactive means no such curve, though single readings can be large; an effect the other way counts as inactive or inconclusive.

Key:
[1] = qHTS assay to identify small molecule antagonists of the glucocorticoid receptor (GR) signaling pathway - cell viability counter screen (AID 720693); further: nearly all actives have a fitted effect of over 55% in size; further: potency means the concentration at half of the fitted maximal effect
[2] = qHTS assay for identifying genotoxic compounds that show differential cytotoxicity against isogenic chicken DT40 cell lines with known DNA damage response pathways - wild type cell line (AID 743012); further: nearly all actives have a fitted effect of over 60% in size; further: potency means the concentration at half of the fitted maximal effect
How it was run: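 Wild type DT40, 300 cells/well, ~0.5 h settle at 37 C/5% CO2; compounds in DMSO added by pintool; 40 h at 37 C/5% CO2; CellTiter-Glo, 30 min RT; luminescence.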

[3] = qHTS assay for identifying genotoxic compounds that show differential cytotoxicity against isogenic chicken DT40 cell lines with known DNA damage response pathways - Rev3 mutant cell line (AID 743014); further: nearly all actives have a fitted effect of over 55% in size; further: potency means the concentration at half of the fitted maximal effect
[4] = qHTS assay for identifying genotoxic compounds that show differential cytotoxicity against isogenic chicken DT40 cell lines with known DNA damage response pathways - Rad54/Ku70 mutant cell line (AID 743015); further: nearly all actives have a fitted effect of over 60% in size; further: potency means the concentration at half of the fitted maximal effect
[5] = qHTS assay to identify small molecule antagonists of the androgen receptor (AR) signaling pathway - cell viability counter screen (AID 743033; further: nearly all actives have a fitted effect of over 45% in size)
[6] = biological target: Androgen receptor (Homo sapiens) (UniProt P10275); assay: qHTS assay to identify small molecule antagonists of the androgen receptor (AR) signaling pathway (AID 743035; active means well fitted inhibition curve with a large enough effect in the signal ratio in the repeat runs, not every such curve was filed as active; the % refers to the signal ratio; further: potency means the concentration at half of the fitted maximal effect)
Androgen receptor (Homo sapiens), sequence (P10275 whole entry, looked up): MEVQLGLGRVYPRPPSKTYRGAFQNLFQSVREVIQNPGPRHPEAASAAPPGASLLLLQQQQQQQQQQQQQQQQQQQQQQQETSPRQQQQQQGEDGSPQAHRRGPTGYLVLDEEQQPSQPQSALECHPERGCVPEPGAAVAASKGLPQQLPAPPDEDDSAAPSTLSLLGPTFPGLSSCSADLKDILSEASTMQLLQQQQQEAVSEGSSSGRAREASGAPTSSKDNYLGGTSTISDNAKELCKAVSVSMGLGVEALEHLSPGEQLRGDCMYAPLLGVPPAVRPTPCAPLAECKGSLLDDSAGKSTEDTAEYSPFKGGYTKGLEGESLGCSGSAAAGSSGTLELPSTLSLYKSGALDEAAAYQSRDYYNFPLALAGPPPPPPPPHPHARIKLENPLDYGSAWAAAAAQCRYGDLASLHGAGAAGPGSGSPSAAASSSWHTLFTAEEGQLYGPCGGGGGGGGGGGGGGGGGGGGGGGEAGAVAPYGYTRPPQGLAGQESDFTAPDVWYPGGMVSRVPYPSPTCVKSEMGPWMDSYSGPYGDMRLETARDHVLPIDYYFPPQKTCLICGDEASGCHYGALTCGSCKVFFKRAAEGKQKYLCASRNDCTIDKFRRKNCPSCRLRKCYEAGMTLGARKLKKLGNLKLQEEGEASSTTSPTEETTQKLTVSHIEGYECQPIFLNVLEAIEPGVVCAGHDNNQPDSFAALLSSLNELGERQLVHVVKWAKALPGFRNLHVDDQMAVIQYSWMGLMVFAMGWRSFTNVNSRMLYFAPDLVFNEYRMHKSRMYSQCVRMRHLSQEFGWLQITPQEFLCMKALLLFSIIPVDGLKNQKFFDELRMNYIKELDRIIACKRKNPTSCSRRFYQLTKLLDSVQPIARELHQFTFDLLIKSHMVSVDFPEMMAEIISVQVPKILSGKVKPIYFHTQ
How it was run: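 Fluorescence from a beta-lactamase FRET substrate (LiveBLAzer B/G, 2 h, room temperature) measured inhibition of R1881-stimulated signaling in GeneBLAzer AR-UAS-bla HEK293 cells exposed to compound for 16 h at 37C.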

[7] = biological target: Androgen receptor (Homo sapiens) (UniProt P10275); assay: qHTS assay to identify small molecule agonists of the androgen receptor (AR) signaling pathway (AID 743036; active means well fitted activation curve with a large enough effect in the signal ratio in the repeat runs, with a control signal flat, not every such curve was filed as active; the % refers to the signal ratio; further: potency means the concentration at half of the fitted maximal effect)
How it was run: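 AR-UAS-bla HEK293 cells, plated 4 h before dosing, were treated with compound for 16 h at 37C. beta-Lactamase reporter read after 2 h with LiveBLAzer B/G FRET substrate at room temperature.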

[8] = biological target: Androgen receptor (Homo sapiens) (UniProt P10275); assay: qHTS assay to identify small molecule agonists of the androgen receptor (AR) signaling pathway using the MDA cell line (AID 743040; further: nearly all actives have a fitted effect of over 20% in size; further: potency means the concentration at half of the fitted maximal effect)
How it was run: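 MDA-kb2 breast carcinoma cells stably carrying an MMTV-driven luciferase reporter (AR- and GR-responsive) were seeded and held 5 h at 37C, 0% CO2, then exposed to compounds in DMSO for 16 h. Luminescence was read 30 min after ONE-Glo addition.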

[9] = qHTS assay to identify small molecule antagonists of the androgen receptor (AR) signaling pathway using the MDA cell line - cell viability counter screen (AID 743041; further: nearly all actives have a fitted effect of over 45% in size)
How it was run: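 MDA-kb2 AR-luc human breast carcinoma cells (MMTV-luciferase, AR/GR responsive) were treated with compounds plus R1881 agonist for 16 h at 37 °C. Viability was read as CellTiter-Fluor fluorescence in the same wells as the reporter assay.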

[10] = biological target: Androgen receptor (Homo sapiens) (UniProt P10275); assay: qHTS assay to identify small molecule antagonists of the androgen receptor (AR) signaling pathway using the MDA cell line (AID 743042; further: nearly all actives have a fitted effect of over 55% in size)
How it was run: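 MDA-kb2 cells (human breast carcinoma, stably carrying an MMTV-luciferase reporter responsive to AR and GR) were plated at 3,000 cells/well and preincubated 5 hr at 37C, then given compound plus R1881 agonist for 16 h. ONE-Glo luminescence was read.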

SMILES | Potency [1] | Potency [2] | Potency [3] | Potency [4] | Potency [5] | Potency [6] | Potency [7] | Potency [8] | Potency [9] | Potency [10]
O=C(O)C1=C(CSc2nnnn2CS(=O)(=O)O)CS[C@@H]2[C@H](NC(=O)[C@H](O)c3ccccc3)C(=O)N12 | inactive | inactive | inactive | inactive | inactive | inactive | inactive | 26.6 µM (active) | inactive | inactive
CS(=O)(=O)OCC(O)C(O)COS(C)(=O)=O (stereo not given) | inactive | 8.41 µM (active) | 1.33 µM (active) | 23.7 µM (active) | inactive | inactive | inactive | inactive | inactive | inactive
CCOC(=O)[C@@H](N)CS | inactive | inactive | inactive | inactive | inactive | – | – | – | – | –
CN(C)CCC=C1c2ccccc2C(C)(C)c2ccccc21 | inactive | 9.44 µM (active) | 13.3 µM (active) | 13.3 µM (active) | – | – | – | – | – | –
Clc1cc(Cl)c(OCC#CI)cc1Cl | inactive | 1.68 µM (active) | 2.98 µM (active) | 2.66 µM (active) | – | – | – | – | – | –
CC1(C)S[C@@H]2[C@H](NC(=O)C3(N)CCCCC3)C(=O)N2[C@H]1C(=O)O | inactive | inactive | inactive | inactive | inactive | inactive | inactive | inactive | inactive | inactive
CC1(C)S[C@@H]2[C@H](NC(=O)C(C(=O)Oc3ccc4c(c3)CCC4)c3ccccc3)C(=O)N2[C@H]1C(=O)O (stereo not given in full) | inactive | inactive | inactive | inactive | inactive | inactive | inactive | inactive | inactive | inactive
O=C(Cc1cccs1)N[C@@H]1C(=O)N2C(C(=O)[O-])=C(C[n+]3ccccc3)CS[C@H]12 | inactive | inactive | inactive | inactive | inactive | inactive | inactive | inactive | inactive | inactive
CCCCCCCCCCCCCCCCCC(=O)OC[C@@H](O)[C@H]1OC[C@H](O)[C@H]1O | inactive | inactive | inactive | inactive | inactive | inactive | inactive | inactive | inactive | inactive
S=C=Nc1ccc(N=C=S)cc1 | inactive | inactive | inactive | inactive | inactive | – | – | – | – | –
CCCC(=O)N1CCCN(c2nc(N)c3cc(OC)c(OC)cc3n2)CC1 | inactive | inactive | inactive | inactive | inactive | inactive | inactive | inactive | inactive | inactive
O=c1oc2cc(O)ccc2s1 | inactive | inactive | inactive | inactive | inactive | – | – | – | – | –
CCN(CC)CCC(=O)N1c2ccccc2Sc2ccc(Cl)cc21 | inactive | 8.41 µM (active) | 10.6 µM (active) | 11.9 µM (active) | inactive | – | – | – | – | –
CCOC(=O)COc1ccc2c(C)c(CCN(CC)CC)c(=O)oc2c1 | inactive | inactive | inactive | inactive | inactive | inactive | inactive | inactive | inactive | inactive
O=C(/C=C/c1cccc(F)c1)NC1CC1 | inactive | inactive | inactive | inactive | inactive | – | – | – | – | –
CC[C@@]1(O)C[C@H](O[C@H]2C[C@H](N(C)C)[C@H](O[C@H]3C[C@H](O)[C@H](O[C@H]4CCC(=O)[C@H](C)O4)[C@H](C)O3)[C@H](C)O2)c2c(cc3c(c2O)C(=O)c2c(O)cccc2C3=O)[C@H]1C(=O)OC | 2.39 µM (active) | 0.0531 µM (active) | 0.0531 µM (active) | 0.0422 µM (active) | – | – | – | – | – | –
COc1cc2c(cc1OC)[C@@H](c1ccccc1)CN(C)CC2 | inactive | 23.7 µM (active) | inactive | inactive | inactive | inactive | inactive | inactive | inactive | inactive
CN1CCCC(CN2c3ccccc3Sc3ccccc32)C1 (stereo not given) | inactive | 7.5 µM (active) | 8.41 µM (active) | 9.44 µM (active) | inactive | – | – | – | – | –
CCCCCCCCCCCCOCCCN | inactive | inactive | inactive | inactive | inactive | inactive | inactive | inactive | inactive | inactive
O=C(OC[C@H]1O[C@](O)(COC(=O)c2cccnc2)[C@@H](OC(=O)c2cccnc2)[C@@H]1OC(=O)c1cccnc1)c1cccnc1 | inactive | inactive | inactive | inactive | inactive | inactive | inactive | inactive | inactive | inactive
C#C[C@]1(O)CC[C@H]2[C@@H]3CCC4=C/C(=N/O)CC[C@@H]4[C@H]3CC[C@@]21CC | inactive | 16.8 µM (active) | 23.7 µM (active) | 21.1 µM (active) | inactive | 26.8 µM (active) | 4.25 µM (active) | 0.0335 µM (active) | – | –
